# In the supplement of paper PMC11219838:
# Unmarked numbers belong to inactive results.
# Tested on: Caenorhabditis elegans dauer (daf-2(e1370))
# Test: proportion of mobile C. elegans dauer larvae relative to DMSO control (fraction of DMSO control); higher = more viable, less nematicidal, active = 0.63 or less; extreme values may be limits of the assay
# Settings: 60 µM; 5 days; temperature: 20 °C
# Experimental: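 DODA library (846 commercial 1,3,4- and 1,2,4-oxadiazole compounds plus commercial nematicide controls) screened at a single dose of 60 µM (0.6% DMSO) in 96-well plates, two biological replicates. Read-outs: C. elegans N2 L1 survival/reproduction score at day 6, 20 °C (0: 0-10 worms, 1: 11-20, 2: 21-50, 3: >50, 4: overgrown/starved). C. elegans daf-2 dauer, D. dipsaci and M. hapla J2 mobility at day 5, 20 °C, and P. penetrans mobility at day 5, 20 °C, each relative to DMSO controls. M. hapla egg hatching at day 12, 25 °C, relative to the mean of 8 DMSO wells on the same plate.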
row,Compound,proportion of mobile C. elegans dauer larvae
1,CC[C@H](C)[C@H]1O[C@]2(C=C[C@@H]1C)C[C@@H]1C[C@@H](C/C=C(\C)[C@@H](O[C@H]3C[C@H](OC)[C@@H](O[C@H]4C[C@H](OC)[C@@H](O)[C@H](C)O4)[C@H](C)O3)[C@@H](C)/C=C/C=C3\CO[C@@H]4[C@H](O)C(C)=C[C@@H](C(=O)O1)[C@]34O)O2.CO[C@H]1C[C@H](O[C@H]2[C@H](C)O[C@@H](O[C@@H]3/C(C)=C/C[C@@H]4C[C@@H](C[C@]5(C=C[C@H](C)[C@@H](C(C)C)O5)O4)OC(=O)[C@@H]4C=C(C)[C@@H](O)[C@H]5OC/C(=C\C=C\[C@@H]3C)[C@]54O)C[C@@H]2OC)O[C@@H](C)[C@@H]1O [abamectin],0.242 (active)
2,CNC(=O)O/N=C(\SC)C(=O)N(C)C [oxamyl],1
3,O=C(NCCc1ncc(C(F)(F)F)cc1Cl)c1ccccc1C(F)(F)F [fluopyram],0 (active)
4,CC(C)NC(=O)N1CC(=O)N(c2cc(Cl)cc(Cl)c2)C1=O [iprodione],1
